The nature of test [1]: qHTS assay for small molecule agonists of the p53 signaling pathway (AID 651631; calls by dose curve; also: nearly all actives have a fitted effect of over 15% in size). The settings on record: HCT-116 p53RE-bla reporter, beta-lactamase FRET ratio, 16 h; series mostly up to 73.3 µM. A digest of the protocol: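 HCT-116 cells carrying a stable p53 response element–beta-lactamase reporter were plated, rested 5 h at 37 °C, then exposed to compound in DMSO for 16 h at 37 °C; reporter activity was read as FRET substrate fluorescence after 2 h at room temperature.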

Test [2] in a line: qHTS assay for small molecules that induce genotoxicity in human embryonic kidney cells expressing luciferase-tagged ATAD5 (AID 651632). Also: nearly all actives have a fitted effect of over 15% in size. The settings on record: HEK293T ATAD5-luciferase induction, 16 h; series mostly up to 83.3 µM. Summed up: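 ATAD5-luc HEK293T, 2,000 cells/well; cpd or DMSO pin-transferred; 16 hr, 37C/5% CO2; Amplite 30 min RT; luminescence.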
(In general: qHTS replaces the single test concentration by a dilution series.)

The nature of test [3]: qHTS assay for small molecule agonists of the p53 signaling pathway - cell viability (AID 651633; calls by dose curve; also: nearly all actives have a fitted effect of over 30% in size). The conditions noted are these: p53RE-bla HCT-116 viability, ATP luminescence, 16 h; series mostly up to 83.3 µM. A digest of the protocol:
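Viability counter-read: CellTiter-Glo luminescence (30 min, room temperature) in the same p53RE-bla plates. These plates had been exposed to compounds for 16 h at 37 C.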

Test [4] is described as follows: qHTS assay for small molecules that induce genotoxicity in human embryonic kidney cells expressing luciferase-tagged ATAD5 - cell viability (AID 651634; calls by dose curve; also: nearly all actives have a fitted effect of over 25% in size). The settings on record: HEK293T ATAD5-luc cells viability, CellTiter-Fluor, 15.5 h; series mostly up to 83.3 µM. Summed up: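 Fluorescence from CellTiter-Fluor, reporting protease activity within live cells, served as the viability read-out. HEK293T cells carrying luciferase-tagged ATAD5 had been treated with compound for 15.5 hr at 37C.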

A short description of test [5]: qHTS assay for small molecule disruptors of the mitochondrial membrane potential - cell viability (AID 720634; calls by dose curve;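 also: human HepG2 liver cancer cells; nearly all actives have a fitted effect of over 20% in size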). The conditions noted are these: HepG2 viability, ATP luminescence (CellTiter-Glo), 1 h; series mostly up to 83.2 µM. A digest of the protocol:
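Cells: HepG2, 2,000/well, attached overnight. Compound 1 hr, 37 C/5% CO2. +m-MPI dye, +CellTiter-Glo 30 min RT. Readout: luminescence (ATP).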

A short description of test [6]: qHTS assay for small molecule disruptors of the mitochondrial membrane potential (AID 720635). Also: potency is read from the fitted curve at half-maximal effect. The conditions noted are these: HepG2 mitochondrial membrane potential, Mito-MPS dye ratio; series mostly up to 83.2 µM. A digest of the protocol:
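Mitochondrial membrane potential tracked with Mito-MPS dye, red aggregates (ex 540/em 590 nm) against green monomers (ex 490/em 535 nm). Compound treatment 1 hr at 37C, dye 30 min in HepG2.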

A short description of test [7]: qHTS assay to test for compound auto fluorescence at 590 nm (red) in HepG2 cells (AID 720674). The settings on record: HepG2 autofluorescence, red 540/590 nm, 1 h; series mostly up to 91.3 µM. A digest of the protocol:
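We screened compounds on adherent HepG2 cells, incubating them for an hour at 37 C in 5% CO2 before reading emission at 590 nm under 540 nm excitation; values reflect equivalence to Rose Bengal sodium fluorescence.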

Test [8] is described as follows: qHTS assay to test for compound auto fluorescence at 535 nm (green) in HepG2 cells (AID 720675). The settings on record: green autofluorescence 485/535 nm, 1 h; series mostly up to 91.3 µM.
Test [9] can be described thus: qHTS assay to test for compound auto fluorescence at 460 nm (blue) in HEK293 cells (AID 720678). The conditions noted are these: blue autofluorescence 405/460 nm; series mostly up to 91.3 µM. Summed up:
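Cells were seeded and left to adhere for 4-5 hr at 37C. Compounds were then pin-transferred. After an overnight incubation at 37C under 5% CO2, intrinsic fluorescence at 405/460 nm was measured and referenced to triamterene.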

A short description of test [10]: qHTS assay to test for compound auto fluorescence at 590 nm (red) in HEK293 cells (AID 720679). The settings on record: red autofluorescence 540/590 nm; series mostly up to 91.3 µM. A digest of the protocol: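 Each well held 2,000 HEK293 cells in medium containing 10% dialyzed FBS. Following 4-5 hr attachment at 37C, 23 nL test compound or DMSO was added; plates sat overnight, and red fluorescence (540/590nm) was recorded.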

Test [11] can be described thus: qHTS assay to test for compound auto fluorescence at 535 nm (green) in HEK293 cells (AID 720680). The conditions noted are these: green autofluorescence 485/535 nm; series mostly up to 91.3 µM.
A short description of test [12]: qHTS assay to test for compound auto fluorescence at 460 nm (blue) in HEK293 cell free culture (AID 720681). The settings on record: cell-free medium, autofluorescence 405/460 nm (blue); series mostly up to 91.3 µM. Summed up:
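Blue fluorescence (Ex 405/Em 460 nm, triamterene-equivalent) was read immediately after pin transfer of compound or DMSO into medium (DMEM, 10% FBS) without cells.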

A short description of test [13]: qHTS assay to test for compound auto fluorescence at 535 nm (green) in HEK293 cell free culture (AID 720682). The conditions noted are these: cell-free medium, green autofluorescence 485/535 nm, stronger effect = higher value; series mostly up to 91.3 µM. Summed up: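 Read-out: 485/535 nm fluorescence intensity, calibrated against fluorescein. Medium only (DMEM + 10% FBS, no cells); test compound or DMSO vehicle added by pintool before plate reading.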

Test [14] can be described thus: qHTS assay to test for compound auto fluorescence at 590 nm (red) in HEK293 cell free culture (AID 720683). The conditions noted are these: cell-free medium autofluorescence, Ex540/Em590 red; series mostly up to 91.3 µM. A digest of the protocol:
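Red-channel autofluorescence of compounds in culture medium (DMEM, 10% FBS), no cells, measured at 540/590 nm. Rose Bengal sodium is the reference fluorophore for equivalence.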

The nature of test [15]: qHTS assay to test for compound auto fluorescence at 590 nm (red) in HepG2 cell free culture (AID 720684). The conditions noted are these: cell-free medium autofluorescence, red 540/590 nm; series mostly up to 91.3 µM. Summed up: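 Plate contents were MEM with 10% FBS plus test compound or DMSO, no cells. Fluorescence was recorded with 540 nm excitation and 590 nm emission.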

Test [16] can be described thus: qHTS assay to test for compound auto fluorescence at 535 nm (green) in HepG2 cell free culture (AID 720686). The settings on record: Cell-free medium, green autofluorescence 485/535 nm; series mostly up to 91.3 µM.
Test [17] can be described thus: qHTS assay to test for compound auto fluorescence at 460 nm (blue) in HepG2 cells (AID 720687). The conditions noted are these: autofluorescence 405/460 nm, 1 h; series mostly up to 91.3 µM. A digest of the protocol: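 Blue-channel autofluorescence (Ex/Em 405/460 nm, triamterene-equivalent) was measured after 1 hr compound exposure at 37 C, 5% CO2. Cells were HepG2, plated overnight at 37 C in MEM plus 10% FBS.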

The target in test [18] is Glucocorticoid receptor (Homo sapiens) (UniProt P04150). The experiment in a line: qHTS assay to identify small molecule agonists of the glucocorticoid receptor (GR) signaling pathway (AID 720691; active = well fitted activation curve with a large enough effect in the signal ratio in the repeat runs, not every such curve was filed as active; the % refers to the signal ratio). The settings on record: GR-bla HeLa, beta-lactamase reporter ratio, 18 h; activation: at 62.4 µM (top of the series) unless noted. A digest of the protocol: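 Fluorescence intensity from LiveBLAzer B/G FRET substrate (2 h, room temperature) reports beta-lactamase expression driven by the glucocorticoid response element in GR-bla HeLa cells after 18 h compound exposure at 37 C.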
Sequence of Glucocorticoid receptor (Homo sapiens) (P04150 whole entry, looked up): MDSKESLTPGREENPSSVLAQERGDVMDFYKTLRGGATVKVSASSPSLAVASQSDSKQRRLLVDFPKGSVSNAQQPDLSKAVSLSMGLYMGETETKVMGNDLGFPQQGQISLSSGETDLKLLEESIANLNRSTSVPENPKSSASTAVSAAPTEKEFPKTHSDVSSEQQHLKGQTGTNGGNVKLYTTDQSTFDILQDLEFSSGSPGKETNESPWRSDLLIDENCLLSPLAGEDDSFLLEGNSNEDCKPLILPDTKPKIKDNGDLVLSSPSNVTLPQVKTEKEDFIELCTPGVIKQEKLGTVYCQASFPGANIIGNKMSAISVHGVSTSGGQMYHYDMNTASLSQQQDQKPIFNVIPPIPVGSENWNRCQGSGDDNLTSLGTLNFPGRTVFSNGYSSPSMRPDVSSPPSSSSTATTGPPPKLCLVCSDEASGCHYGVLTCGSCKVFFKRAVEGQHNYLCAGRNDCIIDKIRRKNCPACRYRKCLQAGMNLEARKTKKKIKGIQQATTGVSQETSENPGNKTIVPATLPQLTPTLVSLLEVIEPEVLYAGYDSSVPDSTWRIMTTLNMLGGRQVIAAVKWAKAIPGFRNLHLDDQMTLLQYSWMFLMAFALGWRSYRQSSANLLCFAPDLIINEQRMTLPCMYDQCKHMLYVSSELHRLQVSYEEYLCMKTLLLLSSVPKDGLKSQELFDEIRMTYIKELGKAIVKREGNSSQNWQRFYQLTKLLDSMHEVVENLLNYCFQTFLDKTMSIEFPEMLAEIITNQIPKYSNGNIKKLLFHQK

The target is the same in test [19]. The experiment in a line: qHTS assay to identify small molecule antagonists of the glucocorticoid receptor (GR) signaling pathway (AID 720692; active = well fitted inhibition curve with a large enough effect in the signal ratio in the repeat runs, not every such curve was filed as active; the % refers to the signal ratio). The conditions noted are these: GR-bla HeLa, beta-lactamase FRET ratio, dexamethasone-stimulated, 18 h; series mostly up to 58.5 µM. A digest of the protocol: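 HeLa GR-bla cells; cmpd + dex 5 nM final, 18 h 37 C; LiveBLAzer B/G FRET substrate 2 h RT; fluorescence intensity read. Antagonist mode, qHTS.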

Test [20] is described as follows: qHTS assay to test for compound auto fluorescence at 460 nm (blue) in HepG2 cell free culture (AID 720685). The settings on record: Cell-free culture medium, blue autofluorescence 405/460 nm; series mostly up to 91.3 µM. A digest of the protocol: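 Compound (23 nL) or DMSO pinned into cell-free MEM with 10% FBS; blue fluorescence read at 405/460 nm excitation/emission, expressed as auto-fluorescence equivalency to triamterene.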

Values without a mark were called inactive. Records with an inconclusive call do not appear. The source made the active and inactive calls. Unless noted, calls follow the shape of the dose curve; as a rule, active = well fitted curve in the direction sought with a large enough effect in the repeat runs; inconclusive = weak or mixed curves; inactive = no such curve, though single readings can be large; an effect the other way counts as inactive or inconclusive.

With `COC(C)(C)CCO`, the Potency result in test [1], in test [2], in [3], in test [4], in [5] and in [6] was “inactive” throughout. In addition, the Potency entry in [7], in [8], in test [10], in test [14], in test [15] and in test [16] was “inactive” each time. The Potency entry in test [18] and in test [19] was “inactive” each time. In addition, the outcome in test [9], in [11], in test [12], in test [13] and in test [17] was inactive.
Turning to `CCCCC(CC)COC(=O)CCCCCCCCC(=O)OCC(CC)CCCC` (centres undefined), the Potency result in test [1], in test [2], in [3], in test [4], in test [5] and in test [6] was “inactive” each time. The Potency result in test [7], in test [8], in [10], in test [14], in [15] and in [16] was “inactive” throughout. Moreover, the Potency result in [18] was “inactive”. Besides, the outcome in [9], in test [11], in [12], in [13], in test [20] and in test [17] was inactive.
In the case of `CC1OC(=O)C(C)OC1=O` (centres undefined), the Potency result in test [1], in test [2], in test [3], in [4], in test [5] and in test [6] was “inactive” throughout. Besides, the Potency entry in test [7], in test [8], in test [10], in [14], in test [15] and in test [16] was “inactive” throughout. Moreover, the Potency result in test [18] was “inactive”. Moreover, the outcome in test [9], in test [11], in test [12], in [13], in [20] and in test [17] was inactive.
Take `O=C(O)c1ccco1`: the Potency entry in test [1], in test [2], in test [3], in [4], in test [5] and in test [6] was “inactive” in each case. Further, the Potency entry in test [7], in test [8], in test [10], in test [14], in [15] and in [16] was “inactive” each time. In addition, the molecule was called inactive in test [9], in [11], in test [12], in test [13], in [20] and in test [17].
For the molecule `COc1ccc(C(=O)N2CCN(CC(=O)N3CCOCC3)CC2)cc1`, the Potency entry in test [1], in test [2], in test [3], in [4], in [5] and in test [6] was “inactive” each time. The Potency entry in test [7], in [8], in test [14], in test [15] and in test [16] was “inactive” throughout. Also, the result in [9], in [11], in [12], in [13] and in test [17] was inactive.
As to `O=[N+]([O-])c1ccc2[nH]ncc2c1`, the Potency entry in [1], in test [2], in [3], in test [4], in [5] and in test [8] was “inactive” throughout. For the same molecule, the Potency entry in [10], in test [14], in test [15], in [16], in test [18] and in test [19] was “inactive” each time. In addition, the Potency in test [6] was 38.5 µM (active). Further, the molecule was called inactive in test [9], in test [11], in [12], in [13] and in test [17].

These data come from PubChem BioAssay (Tox21).
